Compound activity from PubChem BioAssay.
RXFP1 antag – qHTS Assay for Antagonists of the Relaxin Receptor RXFP1; Relaxin receptor 1 (Homo sapiens), Q9HBX9; HEK293-RXFP1, relaxin-stimulated cAMP HTRF, 30 min; active compounds read low; activity change, negative = inhibition, % at 57.5 µM; 0.59% of 350,000 active; AID 1259400, 2018;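 active = activity change of -60% or lower, but not beyond a set lower limit; inconclusive = change between -60% and -40%, or beyond the set limit; inactive = change above -40%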; note: % is set by controls: 0 for no effect and ±100 for the full control effect
Target sequence (Q9HBX9 whole entry, looked up): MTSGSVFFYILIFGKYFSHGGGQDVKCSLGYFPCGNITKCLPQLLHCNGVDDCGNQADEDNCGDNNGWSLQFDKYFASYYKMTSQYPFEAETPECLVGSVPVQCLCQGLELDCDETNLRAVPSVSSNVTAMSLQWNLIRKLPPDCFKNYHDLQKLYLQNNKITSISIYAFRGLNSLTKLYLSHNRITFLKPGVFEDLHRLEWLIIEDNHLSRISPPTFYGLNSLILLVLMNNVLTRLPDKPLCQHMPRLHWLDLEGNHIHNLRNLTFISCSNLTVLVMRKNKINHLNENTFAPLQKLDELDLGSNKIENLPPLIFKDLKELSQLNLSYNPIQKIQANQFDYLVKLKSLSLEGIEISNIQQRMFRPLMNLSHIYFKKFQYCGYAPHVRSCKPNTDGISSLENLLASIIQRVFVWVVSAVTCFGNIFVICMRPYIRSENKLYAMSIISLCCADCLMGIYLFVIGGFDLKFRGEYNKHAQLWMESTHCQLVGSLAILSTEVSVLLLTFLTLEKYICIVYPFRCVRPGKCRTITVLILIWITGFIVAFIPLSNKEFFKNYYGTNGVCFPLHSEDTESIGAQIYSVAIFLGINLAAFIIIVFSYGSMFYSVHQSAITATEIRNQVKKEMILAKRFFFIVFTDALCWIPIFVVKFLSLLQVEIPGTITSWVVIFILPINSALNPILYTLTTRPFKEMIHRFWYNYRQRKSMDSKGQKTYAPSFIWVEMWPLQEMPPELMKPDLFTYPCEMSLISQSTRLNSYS
gsp agonist – qHTS for Agonist of gsp, the Etiologic Mutation Responsible for Fibrous Dysplasia/McCune-Albright Syndrome: qHTS | 0.13% of 340,000 active | gsp mutant cells, cAMP HTRF, 30 min | Potency, µM (highest dose often 76.9 µM), without a hit: top-dose activation (cAMP increase), most hits filed as activators | AID 624287, 2012; active = well fitted activation curve with a large enough effect; inconclusive = small, poorly fitted or top-dose-only effect, or another doubt; inactive = no such curve, though single readings can be large or run the other way; cell line not stated here;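 note: phosphodiesterase inhibitor Ro 20-1724 added with compounds to block cAMP breakdown; potency is the fitted concentration of half-maximal effect; nearly all actives have a fitted effect of over 60% in size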
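Cells stably selected in G418 were plated at 2000/well, grown 16-24 hr, then given compounds in DMSO with the PDE inhibitor […] (300 uM solution added) for 30 min at 37C; cAMP was read by HTRF.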
pAkt inh – HTS Assay for Inhibitors of Akt Phophorylation: Primary Screen; Neuro2A IGF-stimulated pAkt S473 HTRF, 20 min; active compounds read low; activity change, % for hits at 50 µM; 0.32% of 360,000 active; in the data active = activity change below about -80%; inconclusive = mostly about -51% to -80%; note: % is set by controls: 0 for no effect and ±100 for the full control effect
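Neuro2A cells (4,500/well, DMEM with 0.5% FBS) were treated with compound at a single 50 µM final concentration, stimulated with 6 nM IGF for 20 min at 37 °C, and lysed. Phospho-Akt Ser473 was read by HTRF as 665/615 ratio ×10^4.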
gsp antag – qHTS for Antagonists of gsp, the Etiologic Mutation Responsible for Fibrous Dysplasia/McCune-Albright Syndrome: qHTS | gsp-mutant cells, cAMP HTRF, 30 min | Potency, µM (titrated, usually from 76.9 µM), without a hit: at the top dose activity change, negative = inhibition, actives largely listed as inhibitors | 0.4% of 340,000 active; calls by dose curve; cell line not stated here;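 note: intracellular cAMP measured with PDE inhibitor Ro 20-1724 present during compound exposure; potency is the fitted concentration of half-maximal effect; % is set by controls: 0 for no effect and ±100 for the full control effect; nearly all actives have a fitted effect of over 65% in size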
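HTRF cAMP measurement after 30 min RT detection following 30 min, 37C compound treatment alongside […] (added as 300 uM solution) in G418-selected cells seeded at 2000/well and grown 16–24 h.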
RXFP1 agonist – qHTS Assay for Agonists of the Relaxin Receptor RXFP1 | Relaxin receptor 1 (Homo sapiens), Q9HBX9 | Potency, µM (doses to about 57.5 µM), for inactives: top-dose activation, actives largely listed as activators | HEK293T-RXFP1 cAMP TR-FRET, 30 min; response scale: percent of porcine relaxin response, buffer zero | 0.3% of 370,000 active; active = well fitted activation curve with a large enough effect; inconclusive = small, poorly fitted or top-dose-only effect; note: potency is the fitted concentration of half-maximal effect; % is set by controls: 0 for no effect and ±100 for the full control effect; nearly all actives have a fitted effect of over 60% in size
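Agonist response is measured as cAMP accumulation in an RXFP1-transfected HEK293T line under PDE4 inhibition. Values are scaled between buffer-only and 29 nM porcine relaxin, and EC50s come from standard Hill equation fits.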
TSHR antagonist – Antagonists of the Thyroid Stimulating Hormone Receptor: HTS campaign | activity change, negative = inhibition, % at 11.5 µM | 0.2% of 330,000 active | Thyrotropin receptor (Homo sapiens), P16473 | AID 504810, 2011 | TSHR-expressing cells, TSH-stimulated cAMP HTRF, 2 h; active compounds read low;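 active = activity change below a set negative limit, meaning inhibition stronger than a set level, cut at about -70% in these data; inconclusive = activity change between two set negative limits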; note: % is set by controls: 0 for no effect and ±100 for the full control effect
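Read-out is FRET at 665 nm (cryptate excitation 337 nm) from a cryptate-tagged anti-cAMP antibody, competed by cell cAMP against cAMP-d2. Compounds are tested on freshly harvested TSHR cells challenged with 4nM TSH (EC80) for 2 hours at 37 deg C.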
Active calls of the source: *; i = inactive; ? = inconclusive; . = no result shown; ! = repeats disagree; [ ] = dose if it differs, or a comment. Shown are actives, neighbours in structure and some others; about 1.3% of the full set was active somewhere.

SMILES	RXFP1 antag	gsp agonist	pAkt inh	gsp antag	RXFP1 agonist	TSHR antagonist
CN(C)/C=C(/C(=O)c1ccc(Cl)cc1)S(=O)(=O)c1ccc(Cl)cc1	8	-18%	i	6%	-3%	-114*
CCc1ccc(NC(=O)CN(c2ccc(OC)cc2)S(=O)(=O)c2c(C)nn(C)c2C)cc1	-113*	?	i	-19%	-1%	8
COc1ccc(-n2c(=O)c3c4c(sc3n(CC(=O)N3CCCCC3C)c2=O)CCC4)c(OC)c1 (stereo unspecified)	-14	.	.	.	0%	.
CC1(C)CC(=O)C2=C(C1)c1c(ccc3ccccc13)NC2c1cc([N+](=O)[O-])cc([N+](=O)[O-])c1O (stereo unspecified)	-72*	-10%[15.4 µM]	i	32µM*	0%	-22
CCc1ccc(NC(=O)c2ccc(-n3cncn3)c([N+](=O)[O-])c2)cc1	-21	9%	i	50µM*	2%	.
C[C@H]1CN([C@@H](C)CO)S(=O)(=O)c2ccc(C#CC3CC3)cc2O[C@@H]1CN(C)S(C)(=O)=O	3	-48%	i	.	.	.
CCn1cc([N+](=O)[O-])c(C(=O)N2N=C(c3ccc4ccccc4c3)CC2c2ccccc2O)n1 (stereo unspecified)	3	-28%	i	?	2%	9
CS(=O)(=O)c1ccc(-c2csc(N3CCC(C(N)=O)CC3)n2)cc1	.	.	.	.	.	26
CC1=CC(C)(C)N2C(=O)C3(C(C#N)=C(N)Oc4cc(O)ccc43)c3c(C)c(C)cc1c32 (stereo unspecified)	-73*	-4%	.	-13%	0%	21
COc1cc(/C=C(\C#N)c2nc3ccc(C)cc3[nH]2)cc([N+](=O)[O-])c1O	-19	-35%	i	25µM*	-3%	-4
Cc1ccccc1Oc1nnc(-c2cccs2)c2ccccc12	?	8%[15.4 µM]	i	25µM*	2%	-1
CN=Cc1sc2ccccc2c1O	7	-2%	i	-9%	-2%	-12
O=[N+]([O-])c1ccc(NN=Cc2cccc(O)c2)nc1	-7	2%	i	-10%	.	.
Cc1cccc(-c2nc3c(c(SCC(=O)N4CCOCC4)n2)Cc2c(CO)cnc(C)c2O3)c1	-16	0%	i	40µM*	3%	2
CSc1ccc(S(=O)(=O)Nc2ccc3c4c(cccc24)CC3)cc1	-16	-26%	i	28µM*	-1%	15
COc1cc2c(cc1OC)C(COc1ccc3c(C)cc(=O)oc3c1)N(C(=O)Cc1ccccc1)CC2 (stereo unspecified)	-6	.	.	.	35µM*	.
O=C(NCCc1ccccc1O)c1cc2c(cc1[N+](=O)[O-])OCO2	3	17%	i	-4%	.	.
O=C(CS)Nc1ccc2ccccc2c1	-102*	-9%[15.4 µM]	i	5%	2%	-30
CCN(CC)S(=O)(=O)c1ccc(NC(=O)CCN2C(=O)C3CC=CCC3C2=O)cc1 (stereo unspecified)	-5	-56%	i	7%	2%	13
Cc1[nH]n(-c2ccc([N+](=O)[O-])cc2)c(=O)c1C=NCCc1ccc(S(N)(=O)=O)cc1	-13	13%[15.4 µM]	i	7%	4%	-5
O=C(Nc1c(-c2ccccc2)nc2sccn12)c1ccccc1	-7	-2%	-106%*	2%	0%	0
CP(=O)(COC(=O)c1ccccc1)COC(=O)c1ccccc1	-6	-3%	i	2%[15.4 µM]	0%	7
O=C(OCCc1cc2ccccc2c(=O)o1)c1ccccc1C(F)(F)F	.	-33%	i	-20%	1%	-71*
CC(C)Cn1c(-c2csc3ccccc23)n[nH]c1=S	-2	-40%	i	-11%	-2%	-19
Cc1ccccc1OCC(=O)NNC(=O)C1CCN(c2ncnc3sc(C)c(C)c23)CC1	-68*	0%	i	35µM*	3%	-26
SMILES	RXFP1 antag	gsp agonist	pAkt inh	gsp antag	RXFP1 agonist	TSHR antagonist
CC(=O)Nc1ccc(N/C=C/C(=O)c2ccco2)cc1	-1	-2%	i	0%	0%	5
CC(C)(CO)NS(=O)(=O)c1ccc2c(c1)C(=NO)c1cc(S(=O)(=O)NC(C)(C)CO)ccc1-2	-2	7.1µM*	i	5%	-1%	41
O=C(O)CCC(=O)Nc1ccc(C(=O)OCC(=O)c2ccc(Cl)cc2Cl)cc1	-67*	-25%	i	3%	0%	-11
COc1cccc(C(=O)c2c[nH]c(C(=O)NCc3ccco3)c2)c1	-9	?	-112%*	-13%	1%	-14
CC(C)N(CCCNC(=O)Cn1ncc2c([nH]c3ccccc32)c1=O)Cc1ccccc1	-75*!	?	i	10%	1%	2
Cc1ccccc1-n1nc(CO)c(C(=O)NCC(c2ccccc2)c2ccccc2)n1	?	.	.	.	2%	.
CC(=O)Nc1ccc(S(=O)(=O)N2CCN(Cc3cccs3)CC2)cc1	3	4%	i	-4%	4%	-1
Cc1ccc(Cl)cc1NC(=O)Nc1cccc(OCc2cc(=O)n3ccccc3n2)c1	2	.	.	.	13%	.
CCNC(=O)NC(=O)CSc1ccc(S(=O)(=O)N(C)C2CCCCC2)cn1	-8	-26%	i	4%	0%	-6
S=c1[nH]nc(C2CCCCC2)n1/N=C/c1ccccc1Cl	-37	27%[15.4 µM]	i	40µM*	-3%	-8
Cc1ccc(C(=O)N2CCc3cc(CNC(=O)COc4ccccc4)ccc32)cc1	-10	.	.	.	3%	.
CCc1nn2c(=O)cc(COC(=O)c3ccccc3NC(=O)COc3ccc(C)c(C)c3)nc2s1	5	.	.	.	2%	.
COc1cc([N+](=O)[O-])ccc1NC(=O)NCc1cccnc1	-8	14%	i	5%	1%	-76*
CCOC(=O)c1sc(NC(=O)Cn2nnc3sc4c(c3c2=O)CCCC4)nc1C	1	-22%	i	-10%	2%	-5
